Assay outcomes as filed in PubChem BioAssay.
Sampled rows, rich in hits. Any-hit rate of the full collection: about 1.9%.
RecA intein inh = Mtb RecA intein splicing inhibition; P9WHJ3; cell-free RecA intein splicing, fluorescence; 0.75% of 290,000 active; inhibition, % (test concentration not listed); in the data active means inhibition above about 30%;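 further: 0% = vehicle wells and 100% = reference inhibitor control wells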
PrP 5UTR inh = inhibition of PrP 5' UTR reporter expression. cell-based PrP 5' UTR mRNA reporter, plate reader. inhibition, % (concentration not given with the values). 0.35% of 340,000 active. AID 488862; in the data active means inhibition above about 52%; further: 0 = median of the neutral control wells
BJeLR lethal = kills HRASV12-expressing BJeLR cells; 0.17% of 300,000 active; inhibition, % (test concentration not listed); BJeLR (HRASV12) viability, CellTiter-Glo ATP luminescence, 48 h; AID 1554; in the data active means inhibition above about 50%
PfHsp40 yeast = compounds rescuing yeast from Plasmodium falciparum HSP40 toxicity; S. cerevisiae expressing PfHsp40, growth rescue, ATP luminescence; 0.68% of 340,000 active; AID 504582; growth rescue, % at 12.5 µM; in the data active means growth rescue above about 28%, passing the limit was not always enough;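 further: yeast W303a lacking pdr1 and pdr3 grown in galactose medium; growth measured after three days at 30 °C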
SSB-PriA inh = blocks PriA binding to SSB C-terminal tail | AlphaScreen SSBct-PriA binding, biotinylated peptide | inhibition, % at 33 µM | 0.6% of 430,000 active | AID 1272365; in the data active means inhibition mostly above about 37%, no sharp cut-off; inactive means mostly below about 20%;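 further: plate controls were negative control peptide for no effect and reference peptide for full effect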
PrPC surface inh = inhibitors of human cell surface prion protein PrPC | P04156 | TR-FRET read-out | inhibition, % at 13.8 µM | 0.43% of 370,000 active; in the data active means inhibition above about 24%; further: 0% = median of the test wells and 100% = reference compound wells
Active calls of the source: *; ! = not active in a repeat.

Results for C/C(=N\NC(=O)c1ccc(O)cc1)c1cccc(NC(=O)c2ccc(Cl)cc2)c1 ?
RecA intein inh: 3; PrP 5UTR inh: -27; BJeLR lethal: 3; PfHsp40 yeast: 44*; PrPC surface inh: 8

How did CCCNC(=O)c1ccc2c(=O)c(O)c(-c3ccc(Cl)c([N+](=O)[O-])c3)[nH]c2c1 do in these assays?
RecA intein inh: -11; PrP 5UTR inh: -4; BJeLR lethal: 12; PfHsp40 yeast: 210*; SSB-PriA inh: -23; PrPC surface inh: -11

How did O=C(O)c1ccc(NC(=O)c2cn(-c3ccccc3)nc2-c2ccccc2)cc1 do in these assays?
RecA intein inh: -3; PrP 5UTR inh: -26; BJeLR lethal: 0; PfHsp40 yeast: 0; SSB-PriA inh: -2; PrPC surface inh: 0

How did Cc1ccc(NC(=O)N2CCc3ccccc32)cc1 do in these assays?
RecA intein inh: 1; PrP 5UTR inh: -41; BJeLR lethal: 3; PfHsp40 yeast: -1; SSB-PriA inh: -9; PrPC surface inh: 7

What do the screens show for `O=S(=O)(c1ccc(Cl)s1)N1CCN(c2ccc(-c3ccccn3)nn2)CC1`?
SSB-PriA inh: 55*

How did O=C(c1ccccc1)N1C(=O)C(c2ccccc2)Oc2ccccc21 (stereo not drawn) do in these assays?
RecA intein inh: -2; PrP 5UTR inh: -10; BJeLR lethal: 7; PfHsp40 yeast: 234*; SSB-PriA inh: -3; PrPC surface inh: 6

What do the screens show for `Cc1ccc(C(C)NC(=O)c2ccco2)cc1` (stereo not drawn)?
RecA intein inh: 4; PrP 5UTR inh: -4; BJeLR lethal: 2; PfHsp40 yeast: -1; SSB-PriA inh: -5; PrPC surface inh: 1

How did CCOC(=O)/C(=N/Nc1ccc(Br)cc1)N1CC(C)OC(C)C1 (stereo not drawn) do in these assays?
PrP 5UTR inh: -16; PfHsp40 yeast: 36*; SSB-PriA inh: inactive; PrPC surface inh: 32*

What do the screens show for `COC(=O)c1sccc1S(=O)(=O)Nc1cc(Cl)c(OC)cc1OC`?
SSB-PriA inh: 14

What do the screens show for `CCC(C)Nc1nc2c(c(=O)n(C)c(=O)n2C)n1Cc1ccc(Cl)cc1` (stereo not drawn)?
RecA intein inh: 5; PrP 5UTR inh: -8; BJeLR lethal: -3; PfHsp40 yeast: 2; SSB-PriA inh: 104*; PrPC surface inh: 15

What do the screens show for `CCc1cnc2c(c1OC)c(=O)n(CC(=O)NCc1ccccc1)c(=O)n2C`?
SSB-PriA inh: 0

How did COc1cccc(/C=C/c2ccc3cccc(O)c3n2)c1 do in these assays?
RecA intein inh: 0; PrP 5UTR inh: -46; BJeLR lethal: 24; PfHsp40 yeast: 35*; SSB-PriA inh: -9; PrPC surface inh: -23

How did COCCNC(=O)C(=O)NCC1CCN(C2CCCC2)CC1 do in these assays?
SSB-PriA inh: -7

What do the screens show for `COc1ccc(NC(=O)Cn2c(=O)n(CC3CCCO3)c(=O)c3cc(OC)c(OC)cc32)c(OC)c1` (stereo not drawn)?
RecA intein inh: 3; PrP 5UTR inh: 3; BJeLR lethal: 5; PfHsp40 yeast: -1; SSB-PriA inh: -15; PrPC surface inh: -3

How did COc1cccc(NC(=O)CSc2ccc3ccccc3n2)c1 do in these assays?
SSB-PriA inh: -1

How did COc1ccccc1NC(=O)CSc1ncnc2ccccc12 do in these assays?
SSB-PriA inh: 4

What do the screens show for `CC1(C)COc2cc(NC(=O)c3cccc(Cl)c3)ccc2NC1=O`?
SSB-PriA inh: 23

How did O=C(COC(=O)c1ccc2c(c1Cl)C(=O)c1ccccc1C2=O)NC1CC1 do in these assays?
RecA intein inh: 41*; PrP 5UTR inh: -22; BJeLR lethal: 0; PfHsp40 yeast: 1; SSB-PriA inh: -9; PrPC surface inh: -41

How did Cc1nnc(-c2cc3ccccc3[nH]2)o1 do in these assays?
SSB-PriA inh: 2

What do the screens show for `CCN1C(=O)c2cc(NS(=O)(=O)c3ccc(OC)cc3C)ccc2Oc2ccccc21`?
SSB-PriA inh: 23

Results for CC(C)CCOc1cccc(OCC(=O)Nc2ccncc2)c1 ?
RecA intein inh: 2; PrP 5UTR inh: -11; BJeLR lethal: 3; PfHsp40 yeast: 105*; SSB-PriA inh: -8; PrPC surface inh: 16

What do the screens show for `CCCN1CCCc2cc(CCNC(=O)C(=O)Nc3cccc(C(F)(F)F)c3)ccc21`?
SSB-PriA inh: -31

Results for Cc1ccccc1N=Nc1c(C)[nH]n(-c2ccccc2)c1=O ?
SSB-PriA inh: 1

What do the screens show for `COc1ccc2cc(S(=O)(=O)NCC3CCCO3)ccc2c1` (stereo not drawn)?
SSB-PriA inh: 5

How did C=C(C)C(=O)Nc1cccc(C2=NOC3(C2)C[C@@H](C(N)=O)N(C(=O)CCCCC)C3)c1 (stereo partly drawn) do in these assays?
RecA intein inh: -1; PrP 5UTR inh: -6; BJeLR lethal: -2; PfHsp40 yeast: -2; SSB-PriA inh: 61*; PrPC surface inh: -6

Results for COc1ccc(NC(=S)c2ccncc2)cc1 ?
RecA intein inh: 0; PrP 5UTR inh: -18; BJeLR lethal: -2; PfHsp40 yeast: -1; SSB-PriA inh: 82*!; PrPC surface inh: 2
